# The supplement of paper PMC4954754
# ± gives the uncertainty stated by the source.
# System: HEK293T-Rex XBP1-RLuc
# Experiment: XBP1-RLuc splicing reporter activation, triplicate, relative to 500 nM thapsigargin (% of thapsigargin); higher = stronger IRE1/XBP1s reporter activation
# Conditions: 6.8 µM; 18 h; screen: confirmation
# Procedure: (§1)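 HEK293T-Rex cells stably expressing the ERSE-firefly luciferase (BiP promoter, ATF6-preferring) or XBP1-splicing Renilla luciferase (IRE1/XBP1s) reporter, 1536-well plates, compound at 6.8 µM for 18 hr at 37 °C; luminescence read […] and expressed as % activation = 100*(compound - median DMSO)/(median 500 nM thapsigargin - median DMSO). Primary screen was single-pass; confirmation screen in triplicate (mean ± SD).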
row,Structure (SMILES),XBP1-RLuc splicing reporter activation
1,NC(=O)c1c(NC(=O)COc2ccccc2)sc2c1CCC2,-0.209 ± 0.99
2,NC(=O)c1c(NC(=O)/C=C/c2ccccc2)sc2c1CCCCC2,6.12 ± 0.94
3,O=C1/C(=C/c2ccc(O)c(O)c2)SC(=S)N1c1ccc(O)cc1,14.6 ± 1.1
4,COc1cccc(C(=O)Nc2nc3ccc(C)cc3s2)c1,5.6 ± 0.99
5,Cc1ccc(O)c(-c2cc(C(F)(F)C(F)F)no2)c1,13.8 ± 1.5
6,COc1ccc(C2=Nn3c(nnc3-c3ccc(OC)cc3)SC2)cc1,10.4 ± 1.3
7,Cc1ccc(O)c(N=CC2=C(O)c3ccccc3C2=O)c1,24.1 ± 1.3
8,Nc1nc(Nc2ccccc2)cc(-c2ccccc2)n1,1.44 ± 0.87
9,Cc1ccc(Nc2nc(N)c3ccccc3n2)cc1Cl,8.06 ± 2.4
10,N#Cc1c(NC(=O)c2ccc(Br)cc2)sc2c1CCCC2,1.92 ± 0.76
11,Cc1cc(C)c(OCC(=O)N/N=C/c2ccc(O)c(O)c2)c(Br)c1,17.1 ± 1.1
12,CC(=O)Oc1ccc(C(=O)OCc2ccc(Cl)cc2)cc1OC(C)=O,12.3 ± 2.2
13,Cc1cc2nc(/C(C#N)=C/c3ccco3)[nH]c2cc1C,4.3 ± 0.47
14,CCCCNC(=O)c1cc(-c2ccc(F)cc2)on1,7.08 ± 0.26
15,N#C/C(=C\c1ccc(O)c(O)c1)c1nc2ccccc2[nH]1,12.6 ± 0.2
16,O=C(/C=C/c1ccco1)Nc1ccccn1,0.777 ± 0.52
17,CC(=Nc1ccc(O)cc1)c1sc2ccccc2c1O,15.7 ± 4.1
18,CC(C)CC(c1nnnn1C1CCCC1)N1CCN(C(=O)c2ccco2)CC1 (stereo not drawn),10.6 ± 2.2
19,Cc1cc(C)nc(/N=C(\N)Nc2ccc(OCc3ccc(Cl)cc3)cc2)n1,81.2 ± 5.9

row,Structure (SMILES),XBP1-RLuc splicing reporter activation
1,O=C(Nc1ccc2nc(NC(=O)C3CCCCC3)sc2c1)C1CCCCC1,6.08 ± 0.7
2,COc1ccc2oc(=Nc3cc(F)ccc3F)c(C(N)=O)cc2c1,4.22 ± 1
3,Oc1ccccc1/C=N\Nc1nc2ccccc2o1,19.1 ± 1.9
4,Cc1ccc(O)c(NC(=O)c2cc(-c3ccco3)on2)c1,19 ± 4.5
5,CCCCNNC(=O)c1ccc(Br)cc1,9.12 ± 0.67
6,COc1cccc(C(=O)Nc2sc3c(c2C#N)CC(C)CC3)c1 (stereo not drawn),3.54 ± 0.93
7,C(=C\c1ccccc1)/C=N/Nc1nc2ccccc2[nH]1,5.21 ± 0.2
8,Cc1ccc(/C=C(\C#N)C(=O)Nc2cccc(Cl)c2)o1,0.278 ± 1.4
9,COc1ccccc1OCC(=O)Nc1cc(C)ccc1O,19.6 ± 1.9
10,Cc1ccc(NC(=S)NC(=O)C(=O)Nc2ccccc2)cc1,58.6 ± 3.3
11,N#CC1=C(N)Oc2c(ccc3ccccc23)C1c1ccsc1 (stereo not drawn),9.04 ± 1.1
12,Nc1ccc2nc(/C=C/c3ccccc3)[nH]c2c1,13.7 ± 0.35
13,Cc1nc(-c2ccc(C(=O)Nc3ccc(O)cc3)cc2)cs1,19.3 ± 0.19
14,OCCNc1nc(Nc2ccc(Br)cc2)nc2ccccc12,23.4 ± 2.2
15,O=C1c2cc(O)ccc2-c2ccc(O)cc21,17.8 ± 0.69
16,COc1ccc(Nc2nccn3c(-c4ccsc4)cnc23)cn1,3.91 ± 0.5
17,O=[N+]([O-])c1ccc(/C=C/c2ccc(O)cc2)cc1,19.2 ± 1.3
18,COc1ccccc1-c1nnc(Nc2nc3c(OC)cccc3s2)o1,10.2 ± 1

# System: HEK293T-Rex ERSE-FLuc
# Experiment: ERSE-FLuc reporter activation, triplicate confirmation, relative to 500 nM thapsigargin (% of thapsigargin); higher = stronger ATF6/ERSE reporter activation
# Conditions: 6.8 µM; 18 h; screen: confirmation
# Procedure: as §1
row,Structure (SMILES),ERSE-FLuc reporter activation
1,Cc1ccc(O)c(N=CC2=C(O)c3ccccc3C2=O)c1,78.8 ± 6.2
2,CC(C)CC(c1nnnn1C1CCCC1)N1CCN(C(=O)c2ccco2)CC1 (stereo not drawn),29.5 ± 1
3,O=C(Nc1ccc2nc(NC(=O)C3CCCCC3)sc2c1)C1CCCCC1,26.5 ± 4.1
4,CCCCNNC(=O)c1ccc(Br)cc1,60.9 ± 6
5,C(=C\c1ccccc1)/C=N/Nc1nc2ccccc2[nH]1,27.2 ± 3.8
6,O=[N+]([O-])c1ccc(/C=C/c2ccc(O)cc2)cc1,28.8 ± 3.3
